# In PubChem BioAssay AID1445 (SRMLSC, 2008):
# About 910 (0.41%) of roughly 220,000 compounds were called active. The sample holds actives, similar compounds and a random draw of the others, so the mix is not that of the screen. Potency and affinity values are given separately. A number with no mark means an inactive call.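 How the source made its calls: active means primary inhibition above the hit cutoff, then over 50% inhibition at one or more dose response concentrations (cut at about 23% in these data, passing the limit was not always enough); inconclusive means conflicting primary data, or primary hits not chosen for dose response; inactive means low primary inhibition, or under 50% at every dose.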
# Biological target: Aminopeptidase N (Plasmodium falciparum (isolate 3D7)) (UniProt O96935)
# Sequence (O96935 whole entry, looked up): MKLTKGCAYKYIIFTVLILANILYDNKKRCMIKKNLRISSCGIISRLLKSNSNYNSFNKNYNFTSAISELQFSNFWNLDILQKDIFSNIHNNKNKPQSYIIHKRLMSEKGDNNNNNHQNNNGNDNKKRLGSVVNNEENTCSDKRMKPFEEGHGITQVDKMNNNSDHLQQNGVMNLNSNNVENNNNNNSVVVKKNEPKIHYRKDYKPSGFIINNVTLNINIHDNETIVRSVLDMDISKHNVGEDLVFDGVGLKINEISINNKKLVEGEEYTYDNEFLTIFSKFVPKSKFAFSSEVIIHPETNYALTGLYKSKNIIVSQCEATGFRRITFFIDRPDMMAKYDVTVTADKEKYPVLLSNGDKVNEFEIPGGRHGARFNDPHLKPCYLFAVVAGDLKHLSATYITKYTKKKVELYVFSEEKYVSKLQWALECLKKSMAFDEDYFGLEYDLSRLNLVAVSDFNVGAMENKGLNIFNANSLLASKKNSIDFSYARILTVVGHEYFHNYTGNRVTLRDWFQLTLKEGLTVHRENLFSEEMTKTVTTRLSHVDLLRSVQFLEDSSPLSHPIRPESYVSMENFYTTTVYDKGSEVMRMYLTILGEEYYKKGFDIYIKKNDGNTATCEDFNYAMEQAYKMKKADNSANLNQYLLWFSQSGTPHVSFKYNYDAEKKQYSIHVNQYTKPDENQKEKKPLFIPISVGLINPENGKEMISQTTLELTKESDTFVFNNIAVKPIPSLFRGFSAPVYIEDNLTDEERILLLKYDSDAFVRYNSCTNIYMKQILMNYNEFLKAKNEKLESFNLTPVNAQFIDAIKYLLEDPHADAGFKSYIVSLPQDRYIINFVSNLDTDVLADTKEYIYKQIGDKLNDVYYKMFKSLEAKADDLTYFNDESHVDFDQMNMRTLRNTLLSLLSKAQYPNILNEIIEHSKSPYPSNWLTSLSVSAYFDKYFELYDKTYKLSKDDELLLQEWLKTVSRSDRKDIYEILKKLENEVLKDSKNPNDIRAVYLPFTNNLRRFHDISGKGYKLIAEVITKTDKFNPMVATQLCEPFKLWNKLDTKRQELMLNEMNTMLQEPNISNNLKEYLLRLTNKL
# Experiment: P. falciparum M1AAP inhibitors, biochemical, fluorogenic H-Leu-NHMec substrate, 1536-well (AID 1445);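 further: plate controls were DMSO full reaction for no effect and no enzyme background for full effect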
# Conditions: recombinant M1AAP, H-Leu-NHMec fluorogenic kinetic assay; at 30 µM, stronger effect = higher value unless noted
row,Structure (SMILES),inhibition
1,CCOc1cc(/C=N/NS(=O)(=O)c2ccccc2)ccc1OS(=O)(=O)c1ccc(C)cc1,14.5%
2,Cc1ccc(C)c(-n2c(Cc3cccs3)n[nH]c2=S)c1,-6.44%
3,CCCn1nnc(NC(=S)NC(=O)C(C)(C)C)n1,7.37%
4,O=C(c1cccnc1)N1CCN(c2ccccc2Cl)CC1,-11.5%
5,O=C(CSc1ccc2nnc(-c3ccncc3)n2n1)Nc1ccc2c(c1)OCO2,5.11%
6,CN1CCc2c(OCc3ccc(F)cc3)cccc2C1=O,3.15%
7,O=S(=O)(Nc1ccncc1Cl)c1cc(Cl)ccc1Cl,4.72%
8,O=C(NN=C1CCCCCC1)NC1CCCCC1,-3.52%
9,O=C(O)c1ccc(CNC(=O)c2ccccc2NC(=O)c2ccc([N+](=O)[O-])cc2)cc1,1.28%
10,CC1=NN(c2ccccc2)C(=O)C1C=Nc1ccc(N(C)C)cc1 (stereo not given),12.8%
11,O=C(/C=C/c1cccc([N+](=O)[O-])c1)NCc1ccc2c(c1)OCO2,6.01%
12,Cc1ccc(CSc2ncccc2C(=O)O)cc1,1.82%
13,COc1ccc(S(=O)(=O)N2CCC(C(=O)NCCc3ccccc3)CC2)cc1OC,-1.88%
14,COc1ccc(OCCSc2nc3ccccc3c(=O)[nH]2)cc1,2.2%
15,O=c1[nH]c2ccc(NC(=S)NCc3ccccc3)cc2[nH]1,-4.38%
16,COc1ccc(N2CCN(CC(=O)N3CCC(C)CC3)CC2)cc1,24.4% (active)
17,Cc1cccc(C)c1NC(=O)CN1C(=O)S/C(=C\c2cccn2-c2cccc(C(=O)O)c2)C1=O,8.9%
18,O=C(Nc1ccc2oc(-c3ccc(F)cc3)nc2c1)c1ccccc1F,-4.88%
19,Cc1ccc(C(=O)Nc2nc(=O)n(C(=O)c3ccccc3C)s2)cc1,4.83%
20,Nn1c(SCC(=O)NC2CCCCC2)nnc1-c1ccccc1,3.83%
21,CS(=O)(=O)N(Cc1ccc(C(=O)NC2CCCCC2O)cc1)c1ccccc1 (stereo not given),4.69%
22,O=C(NNS(=O)(=O)c1ccccc1F)c1sccc1-n1cccc1,1.58%
23,O=C(N/N=C/c1ccco1)c1cccc(N2CCCC2=O)c1,2.43%
24,O=C(NNC(=O)c1cc(-c2ccccc2)nc2ccccc12)Nc1cccc(Cl)c1,6.82%

row,Structure (SMILES),inhibition
1,COc1ccccc1C1CC(c2c(-c3ccccc3)c3cc(Cl)ccc3[nH]c2=O)=NN1S(C)(=O)=O (stereo not given),33.3%
2,Cc1c(CCC(=O)O)c(=O)oc2cc(O)ccc12,18.6%
3,O=c1c2ccccc2nc(COc2ccccc2)n1/N=C/c1ccc(O)cc1O,19.8%
4,COc1nc(N=C(N)N)nc2ccc(C)cc12,20.7%
5,Cc1cccc(N2CCN(C(=O)CC(NC(=O)c3ccccc3)c3ccccc3)CC2C)c1 (stereo not given),-5.51%
6,O=C(CSc1nnc(Cc2ccccc2)n1C1CCCCC1)N1CCOCC1,4.89%
7,Cc1ccc(C(=O)Nc2ccccc2C(=O)N2CCCCCC2)cc1,4.87%
8,COc1ccc(N(C(=O)C(C)C)S(=O)(=O)c2ccc3c(c2)n(C)c(=O)n3C)cc1,4.01%
9,Cc1ccsc1/C=N/NC(=O)c1ccc([N+](=O)[O-])cc1,4%
10,CCCC[C@@H]1CNC(=S)N1CCCc1cc(OC)c(OC)c(OC)c1,2.36%
11,CCn1c(CNC(=O)c2cccs2)nnc1SCC(=O)Nc1ccc(Cl)cc1,4.83%
12,COc1ccc(C(=O)N2CCCC(CCC(=O)NCc3ccc(F)c(F)c3)C2)cc1F (stereo not given),3.11%
13,COc1ccc(OC)c(C(C)NC(=O)c2ccc(Br)cc2)c1 (stereo not given),6.29%
14,Fc1cccc(/C=N/Nc2ncnc3nc[nH]c23)c1,17.8%
15,CCOc1cc(C)c(C(C)C)cc1S(=O)(=O)n1ccc(C)n1,-2.68%
16,CSc1nnnn1-c1ccc(C(=O)O)cc1,5.73%
17,CCCC(=O)OCC(=O)Nc1ccc2c(c1)OCO2,-0.89%
18,CC1=C(C(=O)N2CCN(c3cc(C)ccc3C)CC2)C2(CCC(C)CC2)OC1=O (stereo not given),0.75%
19,COc1ccc(C)cc1NC(=O)Cn1cnnn1,2.9%
20,Cc1ccc(C(=O)c2cc3c(cc2[N+](=O)[O-])OCCO3)cc1,1.34%
21,O=C(CSc1ccc(-c2ccc(F)cc2)nn1)NCCc1ccccc1,-0.33%
22,Cc1cc2cc(C#N)c(NCCNC(=S)NCCCN3CCOCC3)nc2cc1C,11%
23,O=C(COc1ccc(Cl)cc1)NNC(=O)C(=O)N1CCCCC1,32.2%
24,CC(=O)NC(=S)NNC(=O)COc1ccc([N+](=O)[O-])cc1,-19.9%

row,Structure (SMILES),inhibition
1,O=C(CCC(=O)N(CC(=O)NC1CCCC1)Cc1ccc2c(c1)OCO2)Nc1nccs1,12.3%
2,CCC(C)NC(=O)CN(C)S(=O)(=O)c1ccc2c(c1)c(=O)n(C)c(=O)n2C (stereo not given),-4.82%
3,COC(=O)c1cc(NS(=O)(=O)c2ccc3c(c2)CCC(=O)N3)cc(C(=O)OC)c1,8.87%
4,O=c1c2ccccc2nc(-c2cccc(Cl)c2)n1O,26.1% (active)
5,Cc1cc(Cl)ccc1OCC(=O)OC(C)C(=O)NC(N)=O (stereo not given),-2.23%
6,O=S(=O)(NCC(c1cccnc1)N1CCN(c2ccc(F)cc2)CC1)c1cccs1 (stereo not given),-1.2%
7,CCc1cc(=O)oc2c(C)c(O)c(CN(C)C)cc12,9.74%
8,O=C(O)CC1S/C(=N/N=C/c2ccc(-c3ccc(Cl)cc3[N+](=O)[O-])o2)NC1=O (stereo not given),20.8%
9,O=C1OCC2=C1C(c1ccccc1)CC(=O)N2c1ccccc1 (stereo not given),5.38%
10,Cc1ccc(N2C(=O)c3ccc(C(=O)O)cc3C2=O)c(C)c1,-3.18%
11,CCOc1nonc1C(=N)/C(C(C)=O)=C(\C)O,-1.51%
12,Cc1ccc(NC(=O)CCNS(=O)(=O)c2ccc3c(c2)c(=O)n(C)c(=O)n3C)cc1C,9.45%
13,COc1ccc(C2CC(c3c(-c4ccccc4)c4cc(Cl)ccc4[nH]c3=O)=NN2S(C)(=O)=O)cc1 (stereo not given),2.82%
14,Cc1oc(C)c2c(=O)ccc3c(c12)OC(N)=C(C#N)C3c1ccc(F)cc1 (stereo not given),3.21%
15,CC1CCN(Cc2c(O)ccc3c(=O)c(-c4nc5ccccc5s4)c(N)oc23)CC1,2.55%
16,CC(=O)N(c1ccc2oc(=O)sc2c1)S(=O)(=O)c1cccs1,21.6%
17,COCCN(C(=O)CN1CCN(S(=O)(=O)c2ccc(F)cc2)CC1)c1c(N)n(Cc2ccccc2)c(=O)[nH]c1=O,7.35%
18,COc1ccccc1N1CCN(c2ncnc3nc[nH]c23)CC1,3.64%
19,CCN1C(=O)C2(C(C(=O)c3cc4ccccc4o3)=C(O)C(=O)N2CCCN2CCOCC2)c2ccccc21 (stereo not given),2.91%
20,O=C(NCCc1ccccc1)C1CCCN(C(=O)NC2CCCCC2)C1 (stereo not given),28.2% (active)
21,O=C(Nc1ccc(N2CCN(C(=O)c3ccc(Cl)cc3)CC2)cc1)c1cccnc1,3.47%
22,O=c1cnnc(N/N=C/c2ccc3c(c2)OCO3)[nH]1,4.09%
23,CSc1ncc(Cl)c(C(=O)Nc2nnc(SC)s2)n1,12.7%
24,CC(C)NC(=O)CSc1nnc(-c2ccc(F)cc2)c2ccccc12,0.8%

row,Structure (SMILES),inhibition
1,O=C(COc1ccc(Br)cc1CO)Nc1ccccc1,9.17%
2,CCOc1ccccc1Nc1nnc(SCC(=O)Nc2ccc3[nH]c(=O)[nH]c3c2)s1,1.06%
3,O=C(Nc1ccc2nn(-c3ccccc3)nc2c1)c1cccs1,-15.1%
4,COc1ccc(/C=C2\SC(=S)N(N3CCOCC3)C2=O)c(OC)c1,1.37%
5,CCN(CC)CCCOC(=O)c1ccc(OC)cc1O,1.55%
6,CCOCCCNC(=O)CN(c1cc([N+](=O)[O-])ccc1OC)S(C)(=O)=O,2.57%
7,COC(=O)c1c(N2C(=O)Nc3ccccc3N2O)sc2c1CCCC2,9.84%
8,COc1cccc(N2CC(C)Cn3c2nc2c3c(=O)n(CCN3CCOCC3)c(=O)n2C)c1 (stereo not given),2.83%
9,O=C(NCCc1nc2ccccc2[nH]1)/C(=C/c1ccco1)NC(=O)c1ccc(Br)cc1,3.21%
10,CC(C)Cc1nc2oc3c(=O)[nH]cnc3c2c2c1CCCC2,-0.28%
11,COc1ccccc1NS(=O)(=O)c1cc(NC(=O)c2cccs2)ccc1N1CCOCC1,3.5%
12,CCOc1cc(/C=C2\SC(=Nc3ccc(F)cc3)N(c3ccc(F)cc3)C2=O)ccc1OCC(=O)O,16.8%
13,O=C(Nc1nnc(C2CC2)s1)C1CCCO1 (stereo not given),-7.06%
14,COCCNC(=S)Nc1ccc(N2CCCCC2)cc1,2.09%
15,Cc1ccccc1C(=O)Nc1ccnc(-c2ccncc2)n1,-1.17%
16,CCSc1nc2ccccc2n1CC(=O)N1CCOCC1,8.83%
17,CCCCC1(C)OC(=O)C(=Cc2ccc(-c3ccc(Cl)c(C(=O)O)c3)o2)C(=O)O1 (stereo not given),9.08%
18,O=C(c1cccc(Oc2c(Cl)cccc2[N+](=O)[O-])c1)N1CCCCC1,4.82%
19,COc1ccc(OC)c(C2=NOC(C(=O)Nc3cccnc3)C2)c1 (stereo not given),7.85%
20,COc1ccc(N2CCN(C(=O)COc3ncnc4ccccc34)CC2)cc1,0.28%
21,CC(CN1CCCCC1)OC(=O)C1c2ccccc2Oc2ccccc21 (stereo not given),1.62%
22,COc1ccc(C(=O)/C=C/Nc2cccc(O)c2)cc1,-6.48%
23,CC(=O)Nc1ccc(S(=O)(=O)Oc2ccc(/C=N/N=C3/NC(=O)C(CC(=O)O)S3)cc2)cc1 (stereo not given),10.6%
